According to PubChem BioAssay AID1159580 (chemical genetic matrix, 2015):
Hit rate of the full screen: of about 5,500 compounds, about 2,000 (36%) were called active. Inconclusive results (about 18%) are left out. Cut-off read from the data, not from the text of the source: active = normalized growth mostly below about 0.91 (no sharp cut-off); inconclusive = no clear call, values can overlap the other calls; inactive = mostly above about 0.92. The list shows a part of the results.

Experiment: chemical genetic growth profiling, strain panel (AID 1159580);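 note: tested at 20 µM; growth read once vehicle control cultures reached saturation at 30 °C; 1 = growth at the plate median or of vehicle wells; lower values mean less growth of the strain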
Conditions: S. cerevisiae deletion strains, growth OD

Measured: normalized growth

NCCc1c[nH]c2ccc(C(N)=O)cc12
inactive: locus YAL040C, strain CLN3, stronger effect = lower value 1.1 | locus YCL061C, strain MRC1 (second series), stronger effect = lower value 1 | locus YDR363W, strain ESC2, stronger effect = lower value 1.01 | locus YER002W, strain NOP16, stronger effect = lower value 1.01 | locus YGR078C, strain PAC10, stronger effect = lower value 1.02 | locus YMR307W, strain GAS1, stronger effect = lower value 1 | locus YNL153C, strain GIM3, stronger effect = lower value 1.01 | locus YNL175C, strain NOP13, stronger effect = lower value 1.01 | locus YNL197C, strain WHI3, stronger effect = lower value 1.02 | locus YNL224C, strain SQS1, stronger effect = lower value 0.997 | locus YOR083W, strain WHI5 (second series), stronger effect = lower value 1.02 | locus YPL241C, strain CIN2, stronger effect = lower value 1
